In PubChem BioAssay (NCATS) one finds Potency data, which are given here for 21 compounds.

Common to all, as to test: qHTS profiling for inhibitors of Plasmodium falciparum proliferation (AID 504749); also: nearly all actives have a fitted effect of over 60% in size
Holding throughout (conditions): P. falciparum in erythrocytes, SYBR Green DNA, 72 h; series mostly up to 28.7 µM
For orientation: Quantitative high-throughput screening tests each substance at several concentrations.

The subject of one test is ECU. The gist of the method:
(§1)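 P. falciparum-infected erythrocytes (0.3% parasitemia, 2.5% hematocrit) incubated with compound 72 h at 37 C, 5% CO2. Parasite DNA detected by SYBR Green after lysis, overnight at room temperature; normalised to 0.29 uM artemisinin and DMSO.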

In a further test the test system is FAB9. The gist of the method: as §1
The next test deals with GB4. The gist of the method: as §1
Another test deals with HB3. The essentials:
as §1

The next test deals with ICS. The gist of the method: as §1
The next test has as its system JCK. The gist of the method:
as §1

A further test relates to N140. The gist of the method: as §1
A further test relates to P93_24. The gist of the method:
as §1

Another test relates to P94_40. The gist of the method: as §1
In the next test the test system is PAD. The essentials: as §1

Records with an inconclusive call do not appear. Calls of active or inactive are those of the source. Calls follow the shape of the dose curve; as a rule, active = well fitted inhibition curve with a large enough effect; inconclusive = small, poorly fitted or top-dose-only effect; inactive = flat fitted curve, though single readings scatter.
Potency is read from the fitted curve at half-maximal effect.

On to `NC(=O)c1ncn([C@@H]2O[C@H](CO)[C@@H](O)[C@H]2O)c1O`, for which the Potency entry in the test with ECU, in the test with FAB9, in the test with GB4, in the test on HB3, in the test on ICS and in the test with JCK was “inactive” in each case. Also, the Potency entry in the test on N140, in the test on P93_24, in the test with P94_40 and with PAD was “inactive” throughout.
Consider `CC[N+](C)(C)c1cccc(O)c1`, for which the Potency result in the test on ECU, in the test with FAB9, in the test with GB4, in the test with HB3, with ICS and with JCK was “inactive” in each case. Further, the Potency entry in the test with N140, in the test with P93_24, in the test on P94_40 and with PAD was “inactive” in each case.
`CCN(Cc1ccncc1)C(=O)C(CO)c1ccccc1` (centres undefined): the Potency result with ECU, in the test with FAB9, with GB4, with HB3, in the test with ICS and in the test on JCK was “inactive” in each case. Besides, the Potency entry in the test on N140, in the test on P93_24, in the test on P94_40 and in the test on PAD was “inactive” throughout.
With `FC(F)(F)c1ccccc1-n1ccnc1`, the Potency result in the test with ECU, with FAB9, with GB4, in the test on HB3, in the test on ICS and with JCK was “inactive” each time. The Potency result in the test on N140, with P93_24, with P94_40 and with PAD was “inactive” throughout.
For `Cc1ccc(=O)n(-c2ccccc2)c1`, the Potency entry in the test on ECU, with FAB9, in the test on GB4, in the test with HB3, with ICS and in the test with JCK was “inactive” each time. The Potency entry with N140, with P93_24 and in the test with P94_40 was “inactive” throughout.
In the case of `CSc1ccc(C(=O)c2[nH]c(=O)[nH]c2C)cc1`, the Potency entry in the test with ECU, in the test with FAB9, in the test on GB4, in the test on HB3, in the test on ICS and in the test with JCK was “inactive” throughout. The Potency result in the test on N140, with P93_24, in the test on P94_40 and in the test on PAD was “inactive” throughout.
`CCCCNc1ccc(C(=O)OCCN(C)C)cc1`: the Potency entry with ECU, in the test with FAB9, in the test on GB4, in the test on HB3, with ICS and with JCK was “inactive” in each case. The Potency result in the test with N140, in the test on P93_24, in the test with P94_40 and in the test with PAD was “inactive” throughout.
Turning to `Cc1scc2c1N(C(=O)CN1CCN(C)CC1)c1ccccc1NC2=O`, the Potency result with ECU, in the test on FAB9, in the test with GB4, with HB3, in the test with ICS and with JCK was “inactive” each time. Moreover, the Potency entry with N140, with P93_24, with P94_40 and in the test with PAD was “inactive” in each case.
As for `NS(=O)(=O)c1cc2c(cc1Cl)NC(C1CC3C=CC1C3)NS2(=O)=O` (centres undefined), the Potency result in the test on ECU, in the test with FAB9, with GB4, with HB3, in the test on ICS and with JCK was “inactive” in each case. Further, the Potency result in the test with N140, in the test on P93_24, in the test with P94_40 and in the test with PAD was “inactive” throughout.
Regarding `NC(=O)c1cn(Cc2c(F)cccc2F)nn1`, the Potency result in the test with ECU, in the test on FAB9, with GB4, in the test on HB3, with ICS and in the test on JCK was “inactive” each time. For the same compound, the Potency result in the test on N140, in the test with P93_24, in the test on P94_40 and with PAD was “inactive” each time.
Consider `CC(C(=O)O)c1ccc(CC2CCCC2=O)cc1` (centres undefined), for which the Potency result in the test on ECU, with FAB9, in the test with GB4, with HB3, with ICS and in the test with JCK was “inactive” throughout. Besides, the Potency entry in the test on N140, with P93_24, in the test on P94_40 and with PAD was “inactive” throughout.
Regarding `CC(=O)[C@@]1(O)CC[C@H]2[C@@H]3CCC4=CC(=O)CC[C@]4(C)[C@H]3CC[C@@]21C`, the Potency entry in the test with ECU, with FAB9, in the test with GB4, in the test with HB3, in the test on ICS and with JCK was “inactive” each time. In addition, the Potency result in the test with N140, in the test with P93_24, with P94_40 and with PAD was “inactive” each time.
As for `Nc1nc(N)c2nc(-c3ccccc3)c(N)nc2n1`, the values for the Potency in the test on ECU, in the test with FAB9 and with GB4 were 2820 nM (active), 3160 nM (active) and 1350 nM (active), respectively. Moreover, the Potency result in the test with HB3, in the test on ICS, with JCK, in the test with N140, in the test with P93_24 and with P94_40 was “inactive” each time. Moreover, in the test on PAD, the Potency entry is “inactive”.
For `CNC1(C)C2CCC(C2)C1(C)C` (centres undefined), the Potency entry in the test with ECU, in the test on FAB9, with HB3, with ICS, in the test with JCK and in the test with N140 was “inactive” in each case. The Potency entry in the test with P93_24, with P94_40 and in the test on PAD was “inactive” throughout. The Potency in the test with GB4 was 10700 nM (active).
On to `C[N+](C)(C)CCOC(N)=O`, for which the Potency entry in the test on ECU, with FAB9, in the test on GB4, in the test with HB3, in the test on ICS and in the test with JCK was “inactive” in each case. The Potency entry in the test with N140, in the test with P93_24, in the test with P94_40 and in the test on PAD was “inactive” in each case.
Take `NC/C=C/C(=O)O`: the Potency entry in the test with ECU, in the test with FAB9, with GB4, in the test on HB3, with ICS and in the test with JCK was “inactive” each time. For the same compound, the Potency entry in the test with N140, in the test on P93_24, in the test on P94_40 and in the test on PAD was “inactive” each time.
`c1cnc(N2CCN(Cc3ccc4c(c3)OCO4)CC2)nc1`: the Potency result in the test with ECU, in the test on FAB9, in the test on GB4, in the test on HB3, in the test on ICS and with JCK was “inactive” throughout. Moreover, the Potency result in the test on N140, in the test on P93_24, in the test with P94_40 and in the test with PAD was “inactive” in each case.
As for `CCN(CC)CCNC(=O)c1ccc(NC(C)=O)cc1`, the Potency result in the test on ECU, in the test on FAB9, in the test on GB4, in the test on HB3, with ICS and with JCK was “inactive” throughout. For the same compound, the Potency result with N140, in the test with P93_24, in the test on P94_40 and in the test on PAD was “inactive” in each case.
With `CCO/C([O-])=N/c1c[n+](N2CCOCC2)no1`, the Potency result in the test on ECU, in the test with FAB9, with GB4, in the test with HB3, in the test with ICS and with JCK was “inactive” in each case. In addition, the Potency entry in the test on N140, with P93_24, in the test on P94_40 and with PAD was “inactive” in each case.
Turning to `C[N+](C)(C)CCOC(=O)CCC(=O)OCC[N+](C)(C)C`, the Potency result in the test with ECU, in the test on FAB9, in the test on GB4, with HB3, in the test on ICS and in the test with JCK was “inactive” in each case. Further, the Potency entry in the test on N140, with P93_24, in the test on P94_40 and with PAD was “inactive” in each case.
For `Cc1nnc(SCC2=C(C(=O)O)N3C(=O)[C@@H](NC(=O)Cn4cnnn4)[C@H]3SC2)s1`, the Potency result with ECU, in the test with FAB9, with GB4, with HB3, in the test on ICS and in the test on JCK was “inactive” in each case. Besides, the Potency result in the test on N140, in the test on P93_24, in the test on P94_40 and with PAD was “inactive” in each case.
